The values below come from PubChem BioAssay (NCI).

Compounds without any hit were thinned out: in the full panel of roughly 83,000, 20% have a hit.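 Values shown are percent growth following 48 h exposure of cells in 96-well plates to a single concentration of compound; below 10 was considered active.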 Unmarked numbers belong to inactive results. Calls of active or inactive are those of the source.

Common to all, as to assay: NCI-60 one-dose screen, 48 h (100 = growth as untreated, 0 = no growth, -100 = all killed)
Holding throughout (settings): 10 µM unless noted

The subject of test [1] is NCI-H23 lung.
The test system of test [2] is NCI-H226 lung.
In test [3] the test system is NCI-H322M lung.
Test [4] concerns HOP-62 NSCLC.
Test [5] deals with NCI-H460 lung.
For test [6], the system named is HOP-92 NSCLC.
The test system of test [7] is NCI-H522 lung.
The test system of test [8] is A549/ATCC NSCLC.
The test system of test [9] is 786-0 renal.
Test [10] concerns COLO 205 colon.

As for `Cc1ccc(/C=C(\C#N)n2nnc3cc(F)c(F)cc32)cc1`, the growth in test [1] was 27.1%; in test [2], 47.6%; in test [3], 4.87% (active); in test [4], 23.1%; in [5], 22%; in [6], -5.1% (active). For the same molecule, the growth in test [7] was 1.39% (active); in test [8], 10.1%; in test [9] it was -26.8% (active); in [10], -27.9% (active).
On to `C=CC(=O)Nc1ccc(Oc2nccc(Nc3nnc(-c4ccc(C)cc4)s3)n2)cc1`, for which the growth in test [1] was 79.9%; in [2], 86.2%; in test [3], 98.7%; in test [4], 83.5%; in test [5] it was 59.9%; in test [6] it was 72.4%. Also, the growth was 24.3% in test [7], 77% in test [8], 70.8% in test [9] and 100% in test [10].
With `Cc1c(CN)cc(-c2ccc(Cl)cc2)n1-c1ccccc1`, the growth was 73.8% in test [1]; 38.4% in test [2]; 88.4% in test [3]; 91.6% in [4]; 75.5% in test [5]; 90.1% in test [6]. Also, the growth was 68% in [7], 75.2% in [8], 90.8% in test [9] and 110% in test [10].
For `CC1CCN(C(=O)CCCl)c2ccccc21` (stereo not given), the growth in test [1] was 90.6%; in [2], 105%; in [3], 107%; in [4], 112%; in test [5], 101%; in [6], 115%. The growth is 84.9% in test [7], 96.6% in [8], 110% in test [9] and 111% in [10].
As for `CC1C=CC(OC(=O)C(C)(O)CCC(O)(C(=O)OC2CC(O)C(C(C)C)CC2(C)O)C(C)C)(C(C)C)CC1` (stereo not given), the growth in [1] is -70.5% [4.63 µM] (active); in test [2] it was -48.6% [4.63 µM] (active); in test [3], -89.9% [4.63 µM] (active); in test [4], -68.7% [4.63 µM] (active); in test [5], -69.3% [4.63 µM] (active); in [6] it was -67.1% [4.63 µM] (active). In addition, the growth is -76.7% [4.63 µM] (active) in test [7], -78.2% [4.63 µM] (active) in test [8], -88.5% [4.63 µM] (active) in test [9] and -68.3% [4.63 µM] (active) in test [10].
On to `Cc1ccc(-c2nc3nc(-c4ccccc4)nc(N4CCCN(S(C)(=O)=O)CC4)c3o2)cc1`, for which the growth in test [1] was 86.6%; in [2] it was 58.1%; in [3] it was 93.9%; in test [4], 66.5%; in [5], 4.39% (active); in test [6] it was 84.9%. Moreover, the growth in [7] is 78.8%; in [8], 38.8%; in test [9], 87.7%; in test [10] it was 86.5%.
Regarding `CCNC(=O)Oc1ccc(/C(=C(/C)Cc2ccc(OC)cc2)c2ccc(OCCN3CCCCC3)cc2)cc1`, the growth was 87.7% in test [1]; 86.5% in test [2]; 89.2% in test [3]; 91.5% in test [4]; 35.7% in [5]; 44.4% in test [6]. Besides, the growth in test [7] was 72.8%; in [8] it was 62%; in test [9], 72.6%; in [10], 20.9%.
As for `COc1ccc(/C(C)=C(\c2ccc(Cl)cc2)c2ccc(OCCN3CCCCC3)cc2)cc1`, the growth in test [1] is 57.9%; in test [2], 89.4%; in test [3], 68.8%; in test [4], 68.6%; in [5], 24.6%; in test [6], 70.3%. The growth in [7] is 78.3%; in test [8], 38.5%; in test [9], -5.84% (active); in test [10], -4.92% (active).
Regarding `Fc1ccc2[nH]cc(-c3nc(-c4c[nH]c5ccncc45)cs3)c2c1`, the growth was 49.3% in test [1]; 68.6% in test [2]; -5.67% (active) in [3]; -73.6% (active) in test [4]; -71.5% (active) in [5]; 28.6% in test [6]. For the same molecule, the growth in test [7] was -61.1% (active); in test [8] it was -41.7% (active); in test [9], -92.9% (active); in [10], -72.9% (active).
Regarding `Cc1cccc(Oc2ccc(Nc3ncnc4ccc(NC(=O)CN5CCN(C)CC5)cc34)cc2Cl)c1`, the growth is 69.6% in [1]; 85.2% in test [2]; 15.1% in test [3]; 60% in test [4]; 2.18% (active) in test [5]; 43.1% in test [6]. In addition, the growth is 0.619% (active) in [7], 28.4% in test [8], -40.7% (active) in test [9] and -43.4% (active) in test [10].
As for `COc1ccc2[nH]cc(-c3nc(-c4c[nH]c5c(Cl)nccc45)cs3)c2c1`, the growth in [1] was 54.1%; in test [2], 40.3%; in test [3], 72.2%; in [4] it was 61.2%; in [5] it was -3.62% (active); in test [6] it was 56.2%. For the same molecule, the growth was 25.8% in [7], 28.6% in [8], 9.87% (active) in test [9] and 42.2% in test [10].
`COc1cc(C(=O)c2c(-c3ccccc3)oc3c(OC)cccc23)cc(OC)c1OC`: the growth in [1] is 23.8%; in [2], 8.39% (active); in [3], 46.2%; in test [4] it was 30%; in test [5], 3.18% (active); in [6] it was -1.18% (active). The growth is 13.9% in [7], 17% in test [8], 9.22% (active) in [9] and -15.7% (active) in test [10].
`CN(CCCNC(=O)CCOCCOCCOCCNC(=O)Cc1ccc2ccc3cccc4ccc1c2c34)CCCNc1cc(-c2ccc3ccccc3c2)nc2ccccc12`: the growth in test [1] was -82.9% (active); in [2], -47.1% (active); in test [3] it was -88.4% (active); in [4], -90.4% (active); in test [5], -82.6% (active); in test [6], -88.2% (active). Also, the growth in [7] is -59% (active); in [8] it was -33.9% (active); in [9] it was -85.6% (active); in test [10], -87.7% (active).
